Measurements from the supplement of paper PMC7411640.
Structures can show the parent of a compound that is named as a salt.

Test system: MDA-MB-468
Assay: phospho-S6 immunofluorescence (DAPI-normalised), per-plate z-score; higher = higher phospho-S6 signal (less pathway suppression)
Conditions: 24 h
Protocol: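 GPCR-targeted compound library (MedChemExpress HY-L006) tested on MDA-MB-468 PTEN-null TNBC cells in 384-well plates at 0.1, 1 or 10 uM, combined with vehicle, GDC0941 450 nM or lapatinib 1 uM, for 24 h. Phospho-S6 (S240/244) immunofluorescence normalised to DAPI and expressed as a per-plate z-score; values are the mean of biological triplicates.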

Compound | phospho-S6 immunofluorescence (z-score) (co-treatment: GDC0941 450 nM) | phospho-S6 immunofluorescence (z-score) (co-treatment: lapatinib 1 uM) | phospho-S6 immunofluorescence (z-score) (co-treatment: vehicle)
CCOc1nc2cccc(C(=O)O)c2n1Cc1ccc(-c2ccccc2-c2noc(=O)[nH]2)cc1 [Azilsartan] (compound 10 µM) | -0.76 | 0.26 | -0.54
COc1cc(N)c(Cl)cc1C(=O)NC1CCN(Cc2ccccc2)CC1 [Clebopride (malate)] (compound 10 µM) | 0.46 | -0.14 | 0.29
Cc1ccc(OCC(O)C(C)NC(C)C)c2c1CCC2 (configuration not stated) [ICI 118,551 (hydrochloride)] (compound 10 µM) | 1.2 | -1.56 | 0.46
O=C(Nc1cccc(Cl)c1)c1ccccn1 (compound 10 µM) | -1.46 | 0.72 | -0.86
CC(C)(C)NCC(O)c1cc(O)cc(O)c1 (configuration not stated) [Terbutaline (sulfate)] (compound 10 µM) | 0.52 | 1.51 | 1.44
C[C@H](N)[C@H](O)c1cccc(O)c1 [Metaraminol (tartrate)] (compound 10 µM) | 0.64 | 0.89 | 0.73
CN1[C@@H]2CC[C@H]1C[C@@H](OC(=O)c1c[nH]c3ccccc13)C2 [Tropisetron] (compound 10 µM) | 0.73 | 1.44 | 0.31
O=C(N[C@H]1CCN(C(=O)c2cc(C(F)(F)F)cc(C(F)(F)F)c2)[C@H](Cc2ccc(Cl)cc2)C1)c1ccnc2ccccc12 (compound 10 µM) | -1.97 | -1.9 | -1.44
CN(C)CCCN1c2ccccc2Sc2ccc(Cl)cc21 [Chlorpromazine (hydrochloride)] (compound 10 µM) | 0.58 | -1.09 | 3.4
